# Assay outcomes from PubChem.
# A selection: hits, their analogues and other compounds. The true share with any hit is near 2%.
# MsrA inh – bovine MsrA enzyme inhibitors, primary screen, biochemical, absorbance, HTS. Methionine sulfoxide reductase A (Bos taurus). purified bovine MsrA, absorbance read-out. inhibition, % at 15.5 µM. 0.75% of 360,000 active; in the data active means inhibition above about 4.5%;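 further: 0% = vehicle wells with enzyme and 100% = reference inhibitor wells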
# PKA-R2B activ – activators of PKA-R2B holoenzyme, primary screen, biochemical, fluorescence polarization, Cy5-IP20, human; cAMP-dependent protein kinase catalytic subunit beta (Homo sapiens) + cAMP-dependent …; PKA-R2B holoenzyme dissociation; R2B truncated from residue 108, S112A mutant; 0% DMSO only, 100% 113 µM cGMP; activation, % at 11.4 µM; 0.079% of 340,000 active; AID 504700, 2011;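 active means activation above a cutoff set at the mean over all compounds plus 3 SD, cut at about 18% in these data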;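 further: higher means more holoenzyme dissociation and a rise in polarization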
# Target sequence (P31323 whole entry, looked up, other chains not shown, the tested form may be a part): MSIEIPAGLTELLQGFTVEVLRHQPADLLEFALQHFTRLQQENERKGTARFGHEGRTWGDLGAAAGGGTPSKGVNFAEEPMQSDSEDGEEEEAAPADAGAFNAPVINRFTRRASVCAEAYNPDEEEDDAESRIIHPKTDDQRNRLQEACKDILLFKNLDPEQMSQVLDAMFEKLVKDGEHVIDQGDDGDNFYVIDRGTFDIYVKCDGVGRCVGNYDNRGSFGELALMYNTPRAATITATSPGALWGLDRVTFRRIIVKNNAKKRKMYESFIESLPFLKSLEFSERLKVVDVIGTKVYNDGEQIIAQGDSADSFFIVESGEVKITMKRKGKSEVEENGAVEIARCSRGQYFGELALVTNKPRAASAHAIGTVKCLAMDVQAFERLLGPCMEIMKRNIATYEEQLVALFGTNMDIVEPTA
# MsrA act – bovine MsrA enzyme activators, primary screen, biochemical, absorbance, HTS; purified bovine MsrA, absorbance read-out; activation, % at 10.6 µM; 0.3% of 360,000 active; in the data active means activation above about 7.5%;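 further: 0% = vehicle and 100% = reference activator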
# SUMO Mot1 rescue – yeast Mot1-301 growth rescue at high temperature, primary screen, SUMOylation pathway inhibitor project, S. cerevisiae, ATP luminescence, 38.5C; S. cerevisiae Mot1-301 growth rescue; percent above DMSO median, 100 means doubled; growth rescue, % at 18.8 µM; 1% of 320,000 active; AID 2716, 2010;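 active means every valid replicate shows activation above 250% relative to neutral control wells; inactive means the rest, any valid replicate at or below 250%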;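 further: OY570 slx delta 5 strain wells were the positive control but not used for scaling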
# PKA-R1A act – activators of PKA-R1A holoenzyme, primary screen, biochemical, fluorescence polarization, Cy5-IP20, bovine R1A, mouse PKAc | cAMP-dependent protein kinase type I-alpha regulatory subunit (Bos taurus) + … | PKA-R1A dissociation; scaled: DMSO 0%, 113 µM cGMP 100% | activation, % at 11.4 µM | 0.083% of 340,000 active;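 active means percent activation above the mean of all tested compounds plus 3 SD, cut at about 19% in these data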;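 further: higher means more PKAc released from R1A so a rise in polarization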
# MsrA activ conf – bovine MsrA activators, retest, confirmation, biochemical, absorbance, HTS. 12% of 1,000 active. activation, % at 10.6 µM. purified bovine MsrA, absorbance read-out. AID 602270, 2012. shares compounds with MsrA act; in the data active means activation above about 4%;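 further: enzyme coupled to thioredoxin and thioredoxin reductase with NADPH; 0% = vehicle wells and 100% = reference activator wells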
# * hit, by the source's call; · = no result given.
SMILES,MsrA inh,PKA-R2B activ,MsrA act,SUMO Mot1 rescue,PKA-R1A act,MsrA activ conf
O=S1(=O)N[C@@H](Cc2ccccc2)COc2cc(N3CCCCC3)ccc21,-0.3,·,·,·,·,·
Nc1ncnc2c1ncn2[C@@H]1O[C@H](CNCc2ccc(OCc3ccccc3)cc2)[C@@H](O)[C@H]1O,1.5,-3.6,7.7*,·,-1.0,4.3*
COCc1cc(N2CCNC[C@H]2C)ccc1N1CCS(=O)(=O)CC1,-0.6,·,·,·,·,·
Cc1cc(C)cc(N=Cc2ccc([N+](=O)[O-])s2)c1,2.5,3.9,5.4,8.6,1.1,·
CC12CN(C(=O)c3ccccc3)C3(C#N)CC1CCC23C (stereo not given),-0.6,-3.0,13.5*,0.4,-11.9,-0.3
CCOC(=O)C1=CC[C@@H](c2ccccc2)C(C#N)(C#N)[C@H]1/C=C/c1ccccc1,-0.2,·,·,·,·,·
Cc1ccccc1N=C1NC(=O)/C(=C/c2cccn2C)S1,1.8,-2.5,8.1*,253.7,-5.8,-1.9
NC(=O)c1ccc(=O)n(Cc2ccc(F)c(F)c2)c1,0.2,8.5,8.0*,7.5,4.1,-0.7
O=C1c2ccccc2-c2nnc(-c3ccccc3)cc21,-0.4,-2.8,9.4*,65.8,-0.7,4.0*
O=C(NC1CCCC1)C1c2ccccc2OCC(=O)N1CCc1c[nH]c2ccccc12 (stereo not given),-0.8,·,-1.2,·,·,·
CCC(CO)NCc1cc(OC)c(OCC(=O)NCCc2ccccc2)cc1Br (stereo not given),0.5,2.7,9.0*,-0.4,1.9,-1.1
Cc1nc2c3ccccc3nc(NNC(=O)CCC(=O)NC3CCCC3)n2n1,-0.9,-7.6,-2.1,-12.5,-8.2,·
O=C(Nc1ccc2c(c1)OCCO2)C(c1cc2ccccc2o1)N1CCN(C/C=C/c2ccccc2)CC1 (stereo not given),-0.5,·,15.7*,·,·,-1.5
CCOC(=O)c1ccccc1NC(=O)CSc1nnc(COc2ccccc2C)n1C,1.6,-4.0,9.0*,-11.7,1.6,-1.8
COC(=O)c1cc(NC(=O)CSc2nnc(CN3CCOCC3)n2C)ccc1Cl,-0.1,15.7,0.3,2.7,4.2,·
Cc1ccc(NC(=S)N/N=C/c2ccc([N+](=O)[O-])s2)cc1,1.1,3.1,9.2*,120.4,-18.2,1.9
Cc1ccc2nc(-c3ccc(N)cc3)sc2c1,-0.1,·,-4.9,23.8,·,·
CN1CCN(C(=O)CN(c2cccc(Cl)c2)S(=O)(=O)c2ccccc2)CC1,-1.1,-6.7,10.9*,2.2,5.8,-1.0
CCn1ncc2c(=O)c(C(=O)c3ccccc3)c[nH]c21,1.2,·,·,·,·,·
COCC(=O)Nc1cccc2ccccc12,2.5,-7.3,10.9*,-15.7,-9.5,-0.8
COc1ccc(N2CCN(C(=O)COC(=O)c3nc(Cl)ccc3Cl)CC2)cc1,0.2,-11.0,-2.4,·,0.3,·
O=C(CSc1nc2cc(Cl)ccc2s1)c1cc2ccccc2o1,2.1,8.4,9.9*,5.3,9.3,-1.9
COc1cc(OC)c(NC(=O)NNC(=O)C(=O)NC2CC2)cc1Cl,-0.6,·,·,·,·,·
O=C(Cc1cccs1)N1CCC(c2nc3c(nnn3Cc3ccccc3)c(=O)[nH]2)CC1,-1.6,-2.1,-2.3,-15.1,-3.6,·
CC(C)C[C@H]1CN(CCCC[C@@H]2CNC(=O)C(=O)N2CCc2ccccc2)C(=O)C(=O)N1Cc1ccccc1,0.6,·,19.1*,·,·,-4.2
SMILES,MsrA inh,PKA-R2B activ,MsrA act,SUMO Mot1 rescue,PKA-R1A act,MsrA activ conf
COCCN1C(=O)c2cc(C(=O)Nc3ccc(OC)c(OC)c3)ccc2C1Nc1ccc(OC)c(OC)c1 (stereo not given),1.8,0.5,12.1*,-3.5,8.3,-1.4
C#CCNC(=O)C[C@H]1C[C@@]2(C(=O)OC)C(=C[C@H](C3CCCC3)O[C@@H]2C)N(Cc2ccccc2)C1=O,0.2,·,·,·,·,·
N#C/C(=C\c1cccnc1)c1ccc([N+](=O)[O-])cc1,4.5,6.1,5.0,-36.0,0.4,·
CCn1c(/C=C2/C(=O)N(C)c3ccccc32)nc2ccccc2c1=O,0.7,0.2,-4.3,-10.3,-12.4,·
C=C1CCC[C@]2(C)C[C@H]3OC(=O)C(CN(C)CC(OC)OC)[C@H]3CC12 (stereo not given in full),-0.2,-1.0,8.7*,-9.4,8.0,-1.5
CCOc1cc(/C=N/Nc2nnc(C)n2N)ccc1O,3.5,-8.8,4.5,-0.9,-6.2,·
O=C(Nc1nnc([C@H]2C[C@H](O)[C@@H](CO)O2)s1)Nc1ccc(F)cc1F,0.1,·,7.8*,·,·,-2.5
COc1ccc(-c2c(C)nn3c(N4CCN(Cc5ccccc5)CC4)cc(C)nc23)cc1OC,-0.4,3.6,8.3*,-2.1,-2.0,0.1
C[C@H](O)[C@@H]1CN2CCc3ccc(-c4ccc5c(c4)OCO5)cc3[C@@H]2C[C@@H]1N(C)C(=O)c1ccco1,-0.7,·,·,·,·,·
O=C(c1ccc(CS(=O)(=O)c2ccc(Br)cc2)o1)N1CCCC1,2.7,-2.8,-2.1,1.4,7.0,·
CCOC(=O)c1[nH]c2ccc(F)cc2c1NC(=O)CN1CCN(C/C=C/c2ccccc2)CC1,0.1,2.2,10.1*,0.9,-7.9,-0.9
COc1ccc(S(=O)(=O)Nc2ccc(NC(C)=O)cc2)cc1Cl,-0.1,-2.0,-4.9,-2.7,1.7,·
CCCCN(CC)C(=O)c1cc2c(=O)n3cccc(C)c3nc2s1,0.8,-2.0,10.3*,-15.7,-7.9,-2.5
CCCCC(=O)N/N=C/c1sccc1C,1.8,7.6,-2.2,-2.6,-5.7,·
Cc1nn(C)c(C)c1CN(C)C(=O)C1(C)CC1(Br)Br (stereo not given),-0.6,11.1,9.6*,3.7,-2.7,-1.4
COc1ccc(Cn2nnnc2C(c2cccs2)N2CCOCC2)cc1 (stereo not given),0.0,-11.3,7.8*,-10.2,-1.7,-1.0
CCC(=O)Nc1ccc(C(=O)NNC(=O)c2cccc(C)c2)cc1,0.6,-7.6,1.1,380.0,-0.1,·
Cc1[nH]c(C)c2c(=O)n(Cc3ccc(Cl)cc3)ncc12,0.1,-13.3,14.2*,-5.8,-2.0,-0.6
O=C(Nc1ccc(Nc2ccccc2)cc1)C(Cl)Cl,3.2,-1.8,-3.2,55.6,-4.5,·
CCOc1ccccc1-c1nc(-c2ccncc2)no1,-0.9,-3.0,8.4*,13.5,-2.4,-1.1
Cc1c(Cl)cccc1-c1ccc(/C=N/n2cnnc2)o1,3.1,9.0,-3.2,2.0,-2.9,·
Cc1ccsc1/C=N\Nc1cn[nH]c(=O)c1Cl,3.9,4.2,-6.2,33.8,6.1,·
Nc1ccn([C@@H]2O[C@H](C(=O)N[C@H](Cc3ccccc3)C(=O)N3CCN(CC(=O)N4CCCC4)CC3)[C@@H](O)[C@H]2O)c(=O)n1,1.9,·,·,·,·,·
